Measured values reported in PubChem BioAssay (NCI).
Several values for one entry are separate records, joined by “and”; a condition that tells them apart may be missing. Equal entries are not always repeated. This is part of a sample that, as a whole, favours compounds with a hit. Of some 83,000 tested, about 20% had one in any assay.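 Cell lines were cultured in 96-well plates, exposed to a single compound concentration, and assessed for percent growth 48 hours later.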 Unmarked numbers belong to inactive results. Activity calls are given as the source filed them. How the source made its calls: active means growth percent below 10; inactive means the rest.

What follows are molecules tested on MCF7 breast (assay: NCI-60 one-dose screen, 48 h (100 = growth as untreated, 0 = no growth, -100 = all killed)). Conditions: 10 µM unless noted.

First: N#CC(C#N)=Cc1cccc(F)c1
Second: O=C1NC(=O)C(=C/C=C/c2ccccc2)C(=O)N1
The growth of the first is higher: 101% for the first, 14.2% for the second.

First: CN(C)c1ccc(C=C2C(=O)NC(=O)NC2=O)cc1
Second: Cc1cc(NC(=O)NCCCOc2ccc(N3C(N)=NC(N)=NC3(C)C)cc2Cl)ccc1S(=O)(=O)F
The growth of the first is higher: 100% for the first, 25.5% for the second.

Compared with `[N-]=[N+]=CC(=O)CCC(=O)C=[N+]=[N-]`, `Nc1c(Cl)c(Cl)nc(C(=O)O)c1Cl` is lower in growth: 99.9% for the first, 95.2% for the second.

First: CC1=C2[C@H]3OC(=O)[C@@H](C)[C@@H]3CC[C@@]2(C)C=CC1=O
Second: C[C@]12CCC(=O)C[C@@H]1CC[C@@H]1[C@@H]2CC[C@]2(C)[C@@H](OC(=O)N(CCCl)N=O)CC[C@@H]12
The growth of the first is higher: 103% for the first, 47.7% for the second.

Going from `Cn1cc(C(=O)C[n+]2ccccc2)c2ccccc21` to `c1ccc(CCN2CCCCC2)nc1`, the growth falls from 101% to 96.5%.

Compared with `Nc1nc(=S)nc(N)[nH]1`, `O=[N+]([O-])c1cc(Br)c(O)c(Br)c1` is lower in growth: 96.5% for the first, 94.3% for the second.

First: NC1CN2CCC1CC2 (configuration not stated)
Second: C[C@]12CC[C@@H](OC(=O)N(CCCl)N=O)C[C@@H]1CC[C@@H]1[C@@H]2CC[C@]2(C)C(=O)CC[C@@H]12
The growth of the first is higher: 90.5% for the first, 29.9% for the second.

For `Cc1cc(Br)c([N+](=O)[O-])cc1[N+](=O)[O-]`, the growth was 91%.

`O=[N+]([O-])c1ccc2scc3c4ccccc4nc-3c2c1` was tested, and the growth was -64.6% (active).
For `O=C(O)C1C(C(=O)O)C2(Cl)C(Cl)=C(Cl)C1(Cl)C2(Cl)Cl` (configuration not stated), the growth was 104% and 96.8%.
